TRHR agonist – activates the human TRH receptor. P34981. TRHR cells, calcium flux fluo-8, FDSS agonist mode. activation, % at 2 µM. actives 0.18% (n = 360,000). AID 493084; in the data active means activation above about 30%; further: 0% is about no effect
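Agonist-mode FDSS calcium read (Ex 480/Em 530, 1 s cycles) in 1536-well TRHR cells with fluo-8 dye, after 10-cycle baseline and 23 nL compound addition; TRH at EC20 (10 nM final) added afterwards for the enhancer phase.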
TSG101-PTAP inh – blocks PTAP/TSG101 interaction to inhibit HIV-1 budding. Q99816. Fluorescence polarization, FITC-PTAP peptide / Tsg101 binding. Potency, µM (top dose mostly 115 µM), for the others: at the highest dose activity change, negative = inhibition, usual class: inhibitors. 340,000 tested, under 10 active; active means well fitted inhibition curve with a large enough effect in the main read-out, with a control signal flat, not every such curve was filed as active; inconclusive means small, poorly fitted or top-dose-only effect, or effect the other way, or a change in a side signal; inactive means no such curve, though single readings can be large or run the other way; further: potency means the concentration at half of the fitted maximal effect; % of control where 0% means no effect
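Fluorescence anisotropy tracks displacement of a FITC-tagged PTAP peptide (50 nM) from the Tsg101 binding domain (10 uM), following a 20 min room-temperature incubation at pH 7.5.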
TRPML1 ag – agonists of human TRPML1 channel | TRPML1-expressing cells, Ca2+ dye fluorescence, FDSS | activation, % (test concentration not listed) | actives 0.12% (n = 410,000) | AID 624414; in the data active means activation above about 50%; inconclusive means mostly about 30% to 49%; further: 0% is about no effect
Target sequence (Q9GZU1 whole entry, looked up): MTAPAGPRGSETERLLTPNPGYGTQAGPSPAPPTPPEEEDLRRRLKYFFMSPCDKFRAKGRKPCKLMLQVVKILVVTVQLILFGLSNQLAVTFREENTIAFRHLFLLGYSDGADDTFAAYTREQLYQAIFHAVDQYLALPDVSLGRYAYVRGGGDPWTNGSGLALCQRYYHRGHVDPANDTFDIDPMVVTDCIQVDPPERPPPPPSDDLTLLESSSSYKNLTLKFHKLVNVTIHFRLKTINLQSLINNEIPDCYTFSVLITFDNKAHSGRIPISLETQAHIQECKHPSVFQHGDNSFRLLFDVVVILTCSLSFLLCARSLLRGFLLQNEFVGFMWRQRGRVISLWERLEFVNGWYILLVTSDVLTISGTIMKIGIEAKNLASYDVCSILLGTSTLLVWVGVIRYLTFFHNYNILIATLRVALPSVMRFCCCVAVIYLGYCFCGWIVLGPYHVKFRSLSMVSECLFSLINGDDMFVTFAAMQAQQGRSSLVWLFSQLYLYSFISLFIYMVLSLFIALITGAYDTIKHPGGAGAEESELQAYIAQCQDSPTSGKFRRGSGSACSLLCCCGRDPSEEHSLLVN
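In this qHTS format, compounds were pin-transferred onto Ca8-dye-loaded TRPML1-DL cells induced with Tet overnight, and intracellular Ca2+ fluorescence was recorded kinetically for 110 s after a 10 s baseline. A subsequent 4uM final 54-4 (EC80) addition followed by a second 110 s read served as the antagonist phase.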
TRHR PAM – allosterically enhances the human TRH receptor | enhancement, % at 2 µM | AID 493056 | actives 0.66% (n = 360,000) | TRHR cells, fluo-8 calcium fluorescence, EC20 TRH enhancement; in the data active means enhancement above about 30%; further: 0% is about no effect
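Enhancer read-out: after compound pinning and an initial kinetic agonist-mode read, an EC20 of TRH (10 nM final) was injected and fluo-8 calcium signal (Ex 480/Em 530) followed at 1 s/cycle for 100 cycles in TRHR-expressing cells.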
TRPML1 blocker – human mucolipin-1 channel inhibition; Q9GZU1; TRPML1-inducible cells, Ca2+ dye fluorescence, FDSS; stronger effect = lower value; inhibition of EC80 agonist-evoked calcium signal; activity change, negative = inhibition, % (concentration not given with the values); actives 0.02% (n = 390,000); in the data active means activity change below about -50%; inconclusive means between about -30% and that limit;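 further: stimulus is agonist 54-4 at its EC80 concentration; on the % scale 0 is the no-effect control and ±100 the full control effect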
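Tet-induced TRPML1-DL cells loaded with Ca8 no-wash calcium dye were read kinetically on FDSS. Compound addition was followed by EC80 agonist 54-4 (4 uM final); inhibition was read over 110 s.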
* hit, by the source's call; ? = inconclusive; nt = not tested or not shown. A selection: hits, their analogues and other compounds. The true share with any hit is near 0.81%.

SMILES | TRHR agonist | TSG101-PTAP inh | TRPML1 ag | TRHR PAM | TRPML1 blocker
O=C(Cc1ccc(OCCCCc2ccccc2)cc1)NO | nt | nt | 0 | nt | nt
CN1C(=O)/C(=C\c2ccc(N(C)C)cc2)OC1=S | 203* | ? | 82* | 8 | -7
Cc1ccc(/C=C2\CCC3=C2OC(N)=C(C#N)C3c2ccc(C)cc2)cc1 (configuration not stated) | 68* | ? | ? | 15 | -1
Cc1csc(NC(=O)CSc2nc3ccccc3c3c2CCCC3)n1 | 2 | -2% | 0 | 36* | -24
O=C(O)c1cccc(CN2C(=O)c3ccccc3C2=O)c1 | 0 | -9% | 0 | -5 | -7
COc1cc(N/N=C(\C)c2ccc(O)c(C)c2)nc(-c2ccccc2)n1 | 0 | -5% | 2 | 34* | 13
Cc1ccc(C)c(NC(=O)CSc2n[nH]c(-c3ccccn3)n2)c1 | 1 | -1% | 0 | -3 | -7
CC(=O)Nc1sc(N/N=C\c2ccccc2F)nc1-c1cccs1 | 0 | -2% | 0 | 36* | -13
O=C(COc1cc2oc(=O)c3c(c2cc1Cl)CCC3)NCc1ccncc1 | 0 | -5% | 0 | 36* | 2
N#Cc1cccc(NC(=O)CSc2ccc3c4c(cccc24)C(=O)c2ccccc2-3)c1 | -1 | ? | 80* | 6 | -15
CC1CCN(c2ccc(NC(=O)Cc3ccccc3)cc2)CC1 | 0 | 2% | 0 | 1 | -51*
CC(=O)N1CCCc2cc(S(=O)(=O)N3CCC(C(=O)NCc4ccc(N(C)C)cc4)CC3)ccc21 | 0 | nt | 0 | 39* | -16
COc1cccc(CN2CCCC(C(=O)N3CCCCC3)C2)c1OC (configuration not stated) | -1 | -4% | 0 | 33* | -25
O=C(c1ccco1)N1CCN(C(c2cccs2)c2sc3ncnn3c2O)CC1 (configuration not stated) | 0 | 0% | 0 | 1 | 7
Nc1c(Br)cc(/C=C/c2ccnc3ccccc23)cc1Br | nt | nt | 0 | nt | nt
CCc1cc2c(cc3c(=O)n(CC(=O)NC4CCCCC4)ncn32)s1 | 0 | nt | 0 | 44* | -2
O=C(COC(=O)c1cc(=O)[nH]c2ccc(Br)cc12)c1ccccc1 | -2 | -2% | 6 | 33* | 9
Cn1c(CCN2CCN(c3ccccc3)CC2)nc2cc(NC(=O)c3ccco3)ccc21 | 0 | 1% | 1 | 33* | 10
COCCn1c2nc(=O)n(-c3ccccc3)c(=O)c-2nc2ccccc21 | nt | nt | 59* | nt | -9
COc1cc(C(=O)Nc2cccc(-c3nncn3C)c2)cc(OC)c1OC | 0 | -2% | 0 | 34* | 5
O=C(Nc1cccnc1)c1ccc(COc2ccccc2Br)o1 | 0 | -6% | 3 | -3 | -2
COc1cccc(-c2nnc(NC(=O)c3cccc(F)c3)o2)c1 | 0 | 1% | 1 | 33* | 20
COC(=O)c1ccc(CN(Cc2ccc(C(=O)OC)o2)C(C)(C)C)o1 | 0 | -4% | -2 | 37* | 2
COc1ccc2[nH]c(C)c(C(=O)CNc3nccs3)c2c1 | nt | nt | 0 | nt | nt
Cc1cc(C)n(-c2ccc(NC(=O)C3CCCCN3Cc3cccc4c3OCO4)cc2)n1 (configuration not stated) | 0 | 0% | 1 | 30* | 0
SMILES | TRHR agonist | TSG101-PTAP inh | TRPML1 ag | TRHR PAM | TRPML1 blocker
Cc1ccccc1C(=O)N1N=C(c2ccc(NS(C)(=O)=O)cc2)CC1c1cccs1 (configuration not stated) | -1 | 0% | 1 | -9 | 3
CCN(Cc1ccccc1)C(c1ccncc1)c1nnnn1C(C)(C)C (configuration not stated) | 0 | -3% | 1 | 0 | -7
Nc1ccc(Oc2ccc3nc(-c4ccccc4)c(-c4ccccc4)nc3c2)cc1 | 0 | 1% | 0 | 15 | -14
O=[S+]([O-])(c1ccc2nsnc2c1)N1CCN([S+](=O)([O-])c2c(F)cccc2F)CC1 | 1 | nt | nt | -1 | nt
CCOc1ccc(C2CC(=O)NC(NC(=O)c3ccc(C)cc3)=N2)cc1 (configuration not stated) | -1 | nt | 3 | 35* | 18
CCCNc1c(F)c(F)c2c(C)c3ccccc3nc2c1F | 34* | ? | 1 | 9 | -2
Cc1cccc(NS(=O)(=O)c2cc(C(=O)NCCC3=CCCCC3)ccc2Cl)c1 | 1 | -4% | 2 | 35* | 12
CCCC(=O)Nc1ccccc1N1CCN(C(=O)C(C)C)CC1 | -1 | 0% | 1 | 32* | -6
Cc1cc(C)cc(NC(=O)C(C)N2C(=O)c3ccccc3C2=O)c1 (configuration not stated) | -1 | 0% | -1 | 0 | 1
N#Cc1nc(Nc2cccc3ccccc23)nc(NC2CCCC2)n1 | 2 | nt | nt | -6 | nt
Nc1ccc(-c2c3ccc(=O)cc-3oc3cc(O)ccc23)c(C(=O)O)c1 | -1 | ? | 84* | 19 | -2
Cc1cc2c(s1)c1cnn(Cc3ccc(Cl)cc3)c(=O)c1n2C | 0 | nt | nt | 0 | nt
CC(CCn1cccn1)NC(=O)c1cc(COc2ccc(F)cc2F)on1 (configuration not stated) | 0 | 0% | 1 | 35* | 14
COc1cccc(C(=O)NC2CC3CCCC(C2)N3CC(=O)Nc2ccccc2)c1 (configuration not stated) | -1 | -7% | 2 | 1 | -24
O=C(O)/C=C/c1cc(F)c(S(=O)(=O)N2CCN(S(=O)(=O)c3ccc4c(c3)OCCO4)CC2)cc1F | -2 | nt | nt | -4 | nt
COc1cc2nc(N3CCOCC3)nc(NC(C)C)c2cc1OC | nt | nt | -1 | nt | nt
CC(C)(C)OC(=O)N1CCC(c2c(C(=O)N3CCCCC3)cnn2-c2ccc(F)cc2F)CC1 | 1 | nt | 0 | -8 | -12
CC(=O)Nc1ccc(/C=C/c2ccnc3ccccc23)cc1[N+](=O)[O-] | nt | nt | 1 | nt | nt
CCN1/C(=C/c2ccc3cccc(C)c3[n+]2CC)Sc2ccccc21 | nt | 12% | 58* | nt | -11
N#C/C(=C\c1cccnc1)c1nc2c(s1)CCCC2 | 2 | -6% | 1 | 1 | 20
CC(=O)c1ccc(Nc2nc(N3CCOCC3)nc(N3CCOCC3)n2)cc1 | 0 | -1% | -1 | 40* | 6

Screening results from PubChem.
